# In PubChem BioAssay AID2069 (Sanford-Burnham Center for Chemical Genomics, 2009):
# Out of some 1,200 compounds screened, about 210 (18%) were called active. These entries were drawn from the full list. A number with no mark means an inactive call. Cut-off read from the data, not from the text of the source: active = inhibition above about 30%; inactive = the rest.
# Assay: HTRF signal interference by compounds, confirmation, artefact control for SUMOylation inhibitor project, biochemical, uHTS (AID 2069)
# Conditions: HTRF interference counterscreen, fluorescence, at 35 µM, active compounds read high
row,SMILES,inhibition
1,Nc1ccc2nn(-c3cccc4ccccc34)nc2c1,64.5% (active)
2,Cc1ccc(NC(=O)CN2C(=O)S/C(=C/c3ccc(O)c([N+](=O)[O-])c3)C2=O)cc1C,-1.6%
3,Cn1nccc1NC(=O)Nc1cccc(Br)c1,46.4% (active)
4,Cc1ccc(NC2=CC(=O)C(=O)c3ccccc32)cc1,-12.4%
5,O=C(CSc1nnc(-c2ccco2)c(-c2ccco2)n1)c1ccccc1,9%
6,Nc1nc(-c2ccco2)c(-c2ccco2)s1,-13.2%
7,O=C(O)CCCN1C(=O)/C(=C/c2cn(-c3ccccc3)nc2-c2cccs2)SC1=S,4.55%
8,CN(c1ccccc1)c1cc(=O)[nH]c(=O)[nH]1,0.55%
9,O=[N+]([O-])c1cc2c(cc1/C=N/n1c(-c3ccccn3)n[nH]c1=S)OCO2,0.15%
10,O=C1NC(=Nc2ccc(O)cc2)S/C1=C\C=C\c1ccco1,8.5%
11,CCOC(=O)c1sc(NC(=O)c2cccc(S(=O)(=O)N3CCc4ccccc43)c2)c(C#N)c1C,-22.4%
12,CN(C)/C=C1\Oc2ccc3ccccc3c2C1=O,-6.85%
13,O=[N+]([O-])c1ccc2[nH]c(O)c(N=NC(=S)Nc3cccnc3)c2c1,-5.4%
14,Nc1nnc(CC(=O)N/N=C/c2cc([N+](=O)[O-])cc(Br)c2O)s1,30% (active)
15,O=C(CCCN1C(=O)/C(=C/c2ccco2)SC1=S)Nc1ccccc1C(=O)O,1.8%
16,Oc1cccc2c(NC(=S)Nc3ccc(SC(F)F)cc3)cccc12,-6.1%
17,Cc1ccc(NC(=O)c2ccccc2OCC(=O)Nc2cccc(Cl)c2C)nc1,7.7%
18,Nc1ccc2oc(-c3cccs3)nc2c1,37.1% (active)
19,CCCCCc1c2c(cc(O)c1C(=O)O)OC(=O)c1c(cc(OC)cc1C(=O)CCCC)O2,11.2%
20,COc1ccc(CCn2c(N)c(C(=O)NCc3ccco3)c3nc4ccccc4nc32)cc1OC,1.65%
21,COc1ccc(-c2ccc(C(c3c(C)[nH][nH]c3=O)c3c(C)[nH][nH]c3=O)o2)c([N+](=O)[O-])c1,1.45%
22,Cc1cccc(/C=N/NC(=O)C(C)Nc2cccc3ccccc23)n1 (stereo not given),1.6%
23,O=C1C=C(Nc2ccccc2C(=O)O)c2ccccc2C1=O,-7.25%

row,SMILES,inhibition
1,CCOC(=O)c1c(C)oc2c1c(C=NCCC(=O)O)c(O)c1ccccc12,-7.35%
2,Cc1cc(=O)[nH]c(-n2[nH]c(C)cc2=O)n1,-1.85%
3,COc1cccc(/C=C2/SC(=S)N(CC(=O)NNC(=O)c3ccccc3O)C2=O)c1,-13%
4,COc1ccc(N2C(=O)[C@@H]3[C@H](C2=O)[C@H]2c4ccccc4C=CN2[C@@H]3C(C)=O)cc1,9.4%
5,CC1=C(C#N)C(=O)NC(=O)/C1=C\c1ccc(-c2ccc(C)cc2[N+](=O)[O-])o1,-1.55%
6,N#Cc1c2ccc(OCC(N)=O)cc2n2ccccc12,35.8% (active)
7,CN1CCc2cc3c(c4c2[C@H]1[C@H](O)c1ccccc1-4)OCO3,1.95%
8,CCN(CC)Cc1c(O)ccc2c(=O)c(Oc3ccccc3OC)coc12,42.6% (active)
9,[O-]/C(=C(\C(=S)Nc1cccc2ccccc12)[n+]1ccccc1)c1ccc(Cl)s1,-8.3%
10,O=C(N/N=C/c1ccc([N+](=O)[O-])o1)c1cc(-c2ccc(-c3ccccc3)cc2)nc2ccccc12,4.6%
11,COCCNC(=S)Nc1ccc2nsnc2c1,-1.2%
12,O=C1C=C(N2CCOCC2)c2ccccc2C1=O,51.9% (active)
13,O=[N+]([O-])c1c(NCCCO)cc(Sc2nc3ccccc3s2)c2nonc12,3.25%
14,S=C(Nc1ccc2nc(-c3ccccn3)c(-c3ccccn3)nc2c1)N1CCOCC1,10.8%
15,CNc1nnc(-c2cc3ccccc3oc2=O)s1,23.1%
16,O=C1N(c2ccc(Cl)c(Cl)c2)CN(Cc2ccccc2)CN1n1cnnc1,13.3%
17,COc1cccc(NC(=S)Nc2cccc3ccccc23)c1,2.35%
18,Cc1cc(C)n(Cc2ccc(C(=O)N/N=C/c3ccc(-c4ccc([N+](=O)[O-])cc4)o3)o2)n1,6.7%
19,N#Cc1c(N)n(CCOC(=O)c2ccc(Cl)cc2)c2nc3ccccc3nc12,10.8%
20,CCC(C)(C)C1CCc2c(sc(NC(=O)c3ccccc3C(=O)O)c2C#N)C1 (stereo not given),7.6%
21,Cc1c(C)c2cc(Cl)c(O)c(CN3CCN(C)CC3)c2oc1=O,30.6% (active)
22,CC1=CC2(O)OCCN(CCO)C2=CC1=O (stereo not given),4.6%
23,CC(C)c1ccc(NC(=O)C[n+]2ccn(C3=C([O-])c4ccccc4C3=O)c2)cc1,-10.2%

row,SMILES,inhibition
1,N#Cc1c(=O)c2nc(NCc3ccccc3)ncc2n2ccccc12,26%
2,O=[N+]([O-])c1ccc2nc(CCCc3nc4ccc([N+](=O)[O-])cc4[nH]3)[nH]c2c1,28.1%
3,Cc1ccc(S(=O)(=O)N2CCCCC2)cc1NC(=O)COC(=O)c1c(F)cccc1F,-11.4%
4,O=C1C2C3C=CC(C4CC34)C2C(=O)N1CCc1ccccc1 (stereo not given),8.65%
5,CC1=NN(c2ccccc2)C(=O)/C1=C\c1ccc(Br)s1,-10.7%
6,O=[N+]([O-])c1ccccc1/C=C/C=N/n1c(-c2cc(-c3ccccc3)n[nH]2)n[nH]c1=S,-4%
7,CC(C)c1ccc(S(=O)(=O)/N=C2/C=CC(=O)c3ccccc32)cc1,11.3%
8,O=C(O)c1ccc(/C=N/NC(=O)c2ccc(CN3c4cccc5cccc(c45)S3(=O)=O)cc2)cc1,18.2%
9,Cc1cc(/C=N/n2c(COc3ccccc3C)nc3ccccc3c2=O)c(O)c([N+](=O)[O-])c1,-15.5%
10,CCN(CC)S(=O)(=O)c1cc(C)ccc1SC,-1.75%
11,COc1ccc2oc(=O)c(C(=O)NCC3CCCO3)cc2c1 (stereo not given),40.9% (active)
12,COC(=O)c1cc2c(C)[nH]c(C)c2cc(C(=O)OC)c1=O,3.75%
13,COc1ccc2nc(-c3ccco3)c(-c3ccco3)nc2c1,33.1% (active)
14,COc1ccc(CNC(=O)c2c(C)oc3c2C(=O)c2ccccc2C3=O)cc1,5.35%
15,O=c1c2ccccc2nc(/C=C/c2cccnc2)n1Cc1ccccc1,30.9% (active)
16,S=c1[nH]nc(-c2cc(-c3ccco3)[nH]n2)n1-c1cccc2ccccc12,-16.1%
17,O=C(NCc1ccccc1)Nc1cccn(Cc2ccccc2Cl)c1=O,1.3%
18,CCOC(=O)Cn1c2ccccc2c2nc3ccccc3nc21,25.7%
19,Nc1ncnc2c1ncn2C1OC(COP(=O)(O)O)C(O)C1O (stereo not given),-7%
20,CCOc1ccc2c(c1)C(NC(C)=O)C(=O)N2CCN1CCOCC1 (stereo not given),37.8% (active)
21,O=C1C2C3C=CC(C3)C2C(=O)N1CNc1ccc(O)cc1 (stereo not given),-8.05%
22,Cc1oc2c(c1C(=O)O)C(=O)c1ccccc1C2=O,-5.95%
23,COc1cc(OC)cc(-c2nc(-c3ccccc3)no2)c1,-17.7%

row,SMILES,inhibition
1,Cc1cccc2c(N=Nc3ccc(S(=O)(=O)Nc4cccc(Cl)c4)cc3[N+](=O)[O-])c(O)[nH]c12,-2.75%
2,OC(COc1ccccc1)CSc1ncn[nH]1 (stereo not given),14.6%
3,COc1cccc(-c2[nH]nc3c2C(c2ccsc2)C(C#N)=C(N)O3)c1 (stereo not given),-11%
4,CCn1c(NC(=O)c2ccccc2)nc2ccccc21,1.3%
5,N#Cc1cc2ccc(N3CCOCC3)cc2cc1C#N,9.35%
6,O=C(Nc1nccs1)c1cc(-c2ccco2)nc2ccccc12,22.2%
7,COc1ccc(-n2nc3cc(C)c(N)c(Br)c3n2)cc1,-14.3%
8,Nc1ccc2nc(-c3ccc(-c4nc5ccc(N)cc5[nH]4)cc3)[nH]c2c1,25.4%
9,Cc1cc(C)cc(NC(=S)Nc2cccc3cnccc23)c1,-5.7%
10,NC(=O)CC(NC(=O)Cc1ccc(Br)cc1)c1ccc(NCCOc2ccccc2)c([N+](=O)[O-])c1 (stereo not given),7.3%
11,Nc1ccc2c(c1)sc1ccccc12,-9.65%
12,CCCNC(=O)c1ccc2c(=O)c(O)c(-c3ccsc3)[nH]c2c1,46.5% (active)
13,COC(=O)/C(=C\Nc1ccc(Cl)cc1Cl)NC(=O)c1ccc(OC)cc1,0.3%
14,COc1cc(O)c(NC(C)=O)c2nonc12,6.2%
15,Cc1ccc(S(=O)(=O)NNC(=S)Nc2c(Cl)cccc2Cl)cc1,-4.65%
16,O=C(NC(=S)Nc1c(Cl)ccc2nsnc12)c1ccco1,-7.55%
17,CCOc1ccc(S(=O)(=O)N2CCCC(C(=O)NCc3ccco3)C2)cc1 (stereo not given),-1.5%
18,CCN(c1ccccc1)c1cc2ccccc2c(=O)[nH]1,37% (active)
19,O=C(c1cccn2c(=O)c3cc(Cl)ccc3nc12)N1CCOCC1,44.6% (active)
20,Cc1cc2c(NC(=O)Nc3ccccc3)cccc2nn1,-6.1%
21,CCOc1ccc(C2Nc3cccc4cccc(c34)N2)cc1OC,-29.6%
